In PubChem BioAssay one finds composite z-score, composite Z-score and z-score data, which are given here for 5 compounds.

One test addresses Albumin (Bos taurus) (UniProt P02769). In words: bovine serum albumin binders on microarray, profiling panel, artefact control for SMM control protein annotation, biochemical, small-molecule microarray, Alexa647 label, 635/667 nm fluorescence (AID 1118).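 Further: score merges 667 nm emission intensity and signal-to-noise per printed compound spot.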 The settings on record: BSA-A647 binding, fluorescence 635 nm, higher = more signal.
A short description of test [1]: small-molecule microarray binders of probe aXIP, primary screen, biochemical, NeuroSMM set, 635/667 nm fluorescence (AID 1119).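 Further: probe is the protein aXip251-270 applied at 1 µg/mL to compound-printed slides; binding of probe to printed compounds measured as 667 nm fluorescence plus signal to noise.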 The conditions noted are these: higher = more signal, called active from +8 up or from −8 down.
Test [2] is described as follows: small-molecule binders of probe aNOTCH3, primary screen, biochemical, small-molecule microarray, 635/667 nm fluorescence (AID 1120).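 Further: probe is a biotin-tagged antibody raised against NOTCH3 rather than NOTCH3 protein; score merges spot fluorescence near 667 nm with spot signal to noise.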 The settings on record: higher = more signal.
A short description of test [3]: small-molecule binders of probe aNOTCH2, primary screen, biochemical, small-molecule microarray, 635/667 nm fluorescence (AID 1121).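 Further: score merges feature fluorescence read at 667 nm with its signal to noise.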 The settings on record: higher = more signal.
In test [4] the target is Carbonic anhydrase 2 (Homo sapiens) (UniProt P00918). In words: CAII small-molecule binders, profiling panel, biochemical, small-molecule microarray, Alexa647-labelled CAII (AID 1122). The settings on record: CAII-A647 binding fluorescence, higher = more signal.
Test [5] is described as follows: COS7 lysate on small-molecule microarray, probe aHis, 635 nm (AID 1123).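 Further: z-score combines 667nm fluorescence intensity with signal-to-noise per printed compound spot.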 The conditions noted are these: COS7 cell lysate, fluorescence, higher = more signal.
Test [6] can be described thus: compound binding in COS7 lysate, probe aLAP1, primary screen, cell lysate, small-molecule microarray (AID 1124).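 Further: lysate comes from COS7 cells expressing LAP1 and is applied at 0.3 µg/mL; score merges spot fluorescence near 667 nm with signal-to-noise over triplicate slides.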 The settings on record: probe aLAP1, fluorescence, higher = more signal.
In the next test the test system is Sam68 (KHDRBS1). In words: Sam68 small-molecule binders, primary screen, biochemical, small-molecule microarray, 635 nm fluorescence (AID 1125).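 Further: score merges 667 nm channel intensity with signal to noise over triplicate slides.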 The settings on record: small-molecule microarray binding, higher = more signal.
Test [7] deals with Chordin-like protein 2 (CHRDL2). In words: CHRDL2 small-molecule binders, primary screen, biochemical, small-molecule microarray, 635 nm fluorescence (AID 1126).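 Further: printed compound slides probed with Chrdl2 protein at 4 µg/mL for 1 h at 4 C; score merges 667 nm emission intensity with signal to noise over three replicate slides.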 The settings on record: small-molecule microarray binding, fluorescence 635 nm; higher = more signal.
In test [8] the target is Concanavalin-A (Canavalia ensiformis) (UniProt P02866). In words: ConA small-molecule binders, primary screen, artefact control for SMM control protein annotation, biochemical, small-molecule microarray, Alexa647 label, 635 nm (AID 1127).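 Further: z combines 667 nm emission intensity with signal-to-noise across three replicate slides.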 The conditions noted are these: ConA-A647 binding fluorescence, higher = more signal.
Chain of Concanavalin-A (Canavalia ensiformis) (P02866 whole entry, looked up): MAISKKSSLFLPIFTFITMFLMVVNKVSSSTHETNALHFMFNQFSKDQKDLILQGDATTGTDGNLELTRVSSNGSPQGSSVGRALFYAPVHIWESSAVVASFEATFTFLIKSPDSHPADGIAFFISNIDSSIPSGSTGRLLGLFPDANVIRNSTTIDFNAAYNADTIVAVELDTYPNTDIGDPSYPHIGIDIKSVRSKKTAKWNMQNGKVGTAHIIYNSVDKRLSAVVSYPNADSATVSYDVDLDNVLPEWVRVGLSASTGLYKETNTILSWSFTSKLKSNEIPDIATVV
Test [9] in a line: anti-His antibody binders, primary screen, artefact control for SMM control protein annotation, biochemical, small-molecule microarray, 635 nm fluorescence (AID 1128).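 Further: score merges feature fluorescence with signal-to-noise for each printed compound spot.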 The conditions noted are these: anti-His Alexa647 antibody binding, higher = more signal.
In test [10] the test system is Human papillomavirus type 1a E7 protein (residues 1-88). In words: HPV1a E7 small-molecule binders, primary screen, biochemical, small-molecule microarray, residues 1-88, 635 nm (AID 1129). The conditions noted are these: small-molecule microarray binding, fluorescence 635 nm; higher = more signal.
Test [11] addresses Focal adhesion kinase 1 (Homo sapiens) (UniProt Q05397). In words: small-molecule microarray binders of FAK, primary screen, biochemical, 635/667 nm fluorescence, BSA, DTT (AID 1130).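 Further: composite of spot emission at 667 nm and signal to noise over triplicate slides.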 The settings on record: PTK2 binding, 635 nm fluorescence, higher = more signal.
For test [12], the system named is Fibrinogen (Alexa647-labelled). In words: fibrinogen binders on compound microarrays, profiling panel, artefact control for SMM control-protein annotation, biochemical, small-molecule microarray, 635/667 nm fluorescence (AID 1131).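 Further: z-score merges 667 nm fluorescence with per-spot signal-to-noise over triplicate slides.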 The conditions noted are these: fibrinogen-A647 binding fluorescence, higher = more signal.
Test [13] deals with Follistatin (Homo sapiens) (UniProt P19883). In words: follistatin binders on small-molecule microarrays, primary screen, biochemical, small-molecule microarray, 635/667 nm fluorescence (AID 1132). The conditions noted are these: FST binding, 635 nm fluorescence, higher = more signal.
Chain of Follistatin (Homo sapiens) (P19883 whole entry, looked up): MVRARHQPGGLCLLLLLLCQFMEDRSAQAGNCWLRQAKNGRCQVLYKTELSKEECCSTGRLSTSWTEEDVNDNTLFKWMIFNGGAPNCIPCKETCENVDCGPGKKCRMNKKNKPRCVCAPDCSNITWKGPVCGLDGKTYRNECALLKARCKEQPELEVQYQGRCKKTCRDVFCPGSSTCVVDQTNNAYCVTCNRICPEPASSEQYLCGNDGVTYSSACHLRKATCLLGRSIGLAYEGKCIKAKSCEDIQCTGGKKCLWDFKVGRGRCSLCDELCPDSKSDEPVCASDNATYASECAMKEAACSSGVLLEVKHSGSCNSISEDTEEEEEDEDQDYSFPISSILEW
In test [14] the target is Fibroblast growth factor 2 (Homo sapiens) (UniProt P09038). In words: FGF2 binders on small-molecule microarrays, primary screen, biochemical, small-molecule microarray, 635/667 nm fluorescence (AID 1133). The conditions noted are these: small-molecule microarray binding, FGF2, fluorescence 635/667; higher = more signal.
Chain of Fibroblast growth factor 2 (Homo sapiens) (P09038 whole entry, looked up): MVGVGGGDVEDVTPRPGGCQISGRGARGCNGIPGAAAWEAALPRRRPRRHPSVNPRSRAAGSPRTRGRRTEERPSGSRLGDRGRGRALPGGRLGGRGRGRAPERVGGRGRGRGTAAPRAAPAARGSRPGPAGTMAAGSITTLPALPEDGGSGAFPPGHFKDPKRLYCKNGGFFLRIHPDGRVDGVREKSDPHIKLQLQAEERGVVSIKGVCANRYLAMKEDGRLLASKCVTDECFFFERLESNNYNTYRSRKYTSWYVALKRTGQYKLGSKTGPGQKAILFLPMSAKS
Test [15] can be described thus: mitochondrial membrane potential change in A549 cells, profiling panel, cell-based, JC-1 fluorescence, basal, 24 h, 100 nL (AID 1138).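 Further: A549 lung adenocarcinoma cells under basal conditions with no added stimulus; test concentration not given here.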 The conditions noted are these: higher = more signal.
For the next test, the system named is Lefty1. In words: Lefty1 binders on small-molecule microarrays, primary screen, biochemical, small-molecule microarray, 635/667 nm fluorescence (AID 1139). The settings on record: small-molecule microarray binding, fluorescence 635/667; higher = more signal.
The subject of test [16] is wheat germ agglutinin (Triticum aestivum), Alexa647-labelled. In words: wheat germ agglutinin binders on compound microarrays, profiling panel, artefact control for SMM control-protein annotation, biochemical, small-molecule microarray, 635/667 nm fluorescence (AID 1140).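 Further: score merges 667 nm feature emission with signal to noise over triplicate slides.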 The conditions noted are these: WGA-A647 binding, 635 nm fluorescence, higher = more signal.
The target of test [17] is Luciferin 4-monooxygenase (Photinus pyralis) (UniProt P08659). In words: firefly luciferase enzyme inhibitors, primary screen, biochemical, luminescence, purified enzyme, 2006 set (AID 1141).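 Further: cell-free assay with purified firefly luciferase at 100 ng per well in PBS; test concentration not given here.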 The conditions noted are these: SteadyGlo luminescence, 30 min, higher = more signal, called active from +8 up or from −8 down.
Chain of Luciferin 4-monooxygenase (Photinus pyralis) (P08659 whole entry, looked up): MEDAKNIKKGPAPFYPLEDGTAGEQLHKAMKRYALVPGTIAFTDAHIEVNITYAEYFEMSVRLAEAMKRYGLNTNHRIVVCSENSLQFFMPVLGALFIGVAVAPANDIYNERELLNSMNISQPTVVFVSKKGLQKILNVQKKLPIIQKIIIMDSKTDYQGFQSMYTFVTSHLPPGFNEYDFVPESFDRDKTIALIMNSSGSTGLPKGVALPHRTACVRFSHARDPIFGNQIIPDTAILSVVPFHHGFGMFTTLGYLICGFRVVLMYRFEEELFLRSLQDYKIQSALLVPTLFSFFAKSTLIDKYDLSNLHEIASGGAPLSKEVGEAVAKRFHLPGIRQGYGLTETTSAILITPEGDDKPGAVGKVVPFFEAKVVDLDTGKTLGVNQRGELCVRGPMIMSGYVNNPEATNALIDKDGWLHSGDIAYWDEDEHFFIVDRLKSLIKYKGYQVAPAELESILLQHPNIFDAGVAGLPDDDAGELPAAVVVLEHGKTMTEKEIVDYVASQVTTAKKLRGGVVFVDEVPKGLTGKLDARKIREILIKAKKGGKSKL

Activity calls are given as the source filed them.

Chain of Albumin (Bos taurus) (P02769 whole entry, looked up): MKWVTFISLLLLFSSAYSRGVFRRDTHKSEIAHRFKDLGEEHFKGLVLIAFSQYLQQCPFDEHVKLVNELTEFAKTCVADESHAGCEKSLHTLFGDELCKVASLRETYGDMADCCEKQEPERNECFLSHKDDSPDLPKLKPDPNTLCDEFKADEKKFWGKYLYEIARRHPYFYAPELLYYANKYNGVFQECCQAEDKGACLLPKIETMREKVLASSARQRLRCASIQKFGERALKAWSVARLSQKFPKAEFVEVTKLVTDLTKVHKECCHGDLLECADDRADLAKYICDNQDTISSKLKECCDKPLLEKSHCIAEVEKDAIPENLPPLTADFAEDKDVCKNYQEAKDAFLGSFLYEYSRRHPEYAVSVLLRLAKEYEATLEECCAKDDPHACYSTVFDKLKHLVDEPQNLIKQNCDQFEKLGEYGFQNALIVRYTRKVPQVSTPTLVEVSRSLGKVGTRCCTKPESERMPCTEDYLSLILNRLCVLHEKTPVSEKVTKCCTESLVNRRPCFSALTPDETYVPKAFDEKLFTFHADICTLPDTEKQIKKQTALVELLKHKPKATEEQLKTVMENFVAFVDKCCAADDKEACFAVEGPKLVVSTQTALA
Chain of Focal adhesion kinase 1 (Homo sapiens) (Q05397 whole entry, looked up): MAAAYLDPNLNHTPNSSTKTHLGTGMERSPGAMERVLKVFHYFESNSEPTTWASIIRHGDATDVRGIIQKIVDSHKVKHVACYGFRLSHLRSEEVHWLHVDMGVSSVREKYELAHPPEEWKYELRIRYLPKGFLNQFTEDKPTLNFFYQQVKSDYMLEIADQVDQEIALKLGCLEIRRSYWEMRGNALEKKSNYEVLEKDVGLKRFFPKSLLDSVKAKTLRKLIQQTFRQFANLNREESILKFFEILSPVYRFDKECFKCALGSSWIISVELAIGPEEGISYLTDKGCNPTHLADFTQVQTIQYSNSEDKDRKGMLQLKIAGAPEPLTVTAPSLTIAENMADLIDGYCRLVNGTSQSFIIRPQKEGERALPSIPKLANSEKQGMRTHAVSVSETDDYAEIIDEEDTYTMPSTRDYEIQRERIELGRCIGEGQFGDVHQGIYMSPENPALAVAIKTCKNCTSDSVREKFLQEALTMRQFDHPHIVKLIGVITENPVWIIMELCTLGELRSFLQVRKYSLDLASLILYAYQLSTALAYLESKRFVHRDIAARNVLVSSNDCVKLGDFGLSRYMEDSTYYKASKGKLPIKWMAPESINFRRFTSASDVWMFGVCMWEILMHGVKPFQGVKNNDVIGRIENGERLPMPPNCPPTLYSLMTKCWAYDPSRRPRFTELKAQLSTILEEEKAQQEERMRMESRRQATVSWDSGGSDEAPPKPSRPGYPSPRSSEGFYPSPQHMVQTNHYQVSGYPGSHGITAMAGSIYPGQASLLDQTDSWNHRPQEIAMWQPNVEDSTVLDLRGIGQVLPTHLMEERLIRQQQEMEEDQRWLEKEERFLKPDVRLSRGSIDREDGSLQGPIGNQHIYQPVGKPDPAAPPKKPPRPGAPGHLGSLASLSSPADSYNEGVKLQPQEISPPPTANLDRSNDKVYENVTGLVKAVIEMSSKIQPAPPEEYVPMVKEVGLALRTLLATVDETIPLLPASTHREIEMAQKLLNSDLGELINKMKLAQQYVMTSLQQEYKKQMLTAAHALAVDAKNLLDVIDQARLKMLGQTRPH

Turning to `C=CCOC(=O)[C@H]1[C@@H]2C(=O)O[C@@H](c3ccccc3)[C@@H](c3ccccc3)N2[C@@H](c2ccc(OCCOC(=O)[C@@H]3C[C@@H]4C(=O)N[C@@H](CC(C)C)C(=O)N4[C@@H]3c3ccc(O)cc3)cc2)[C@]12C(=O)Nc1ccccc12`, the composite z-score in the test with Albumin (Bos taurus) was 0.481; in test [2], 0.058; in test [3], -0.0631; in [4] it was 0.592; in test [5], 2.62; in test [6], 0.545. Moreover, the composite z-score with Sam68 (KHDRBS1) is 1.29; in test [7], 1.25; in [8], 1.15; in [9], 2.05; in test [10] it was 1.21; in test [11], 0.289. The composite z-score came to 0.78 in test [12]; 1.39 in [13]; 1.83 in [14]; 1.54 in the test with Lefty1; 0.232 in [16]. For the same compound, the composite Z-score in [1] was 0.183 (inactive). For the same compound, the values for the z-score in test [15] and in test [17] were -1.56 and -0.0838 (inactive), respectively.

On to `CCCC#C[Si](O[C@H](CC)c1cn(Cc2cccc(Cl)c2)nn1)(C(C)C)C(C)C`, for which the composite z-score with Albumin (Bos taurus) is 0.697; in [2] it was 0.0715; in test [3] it was -0.179; in test [4] it was 0.182; in test [5] it was 1.03; in test [6], 0.249. The composite z-score in the test with Sam68 (KHDRBS1) was 1.18; in test [7], 0.103; in test [8] it was 0.7; in test [9], 0.849; in [10] it was 0.87; in test [11], -0.442. Besides, the composite z-score in [12] is 0.684; in [13], 0.357; in test [14] it was 0.54; with Lefty1, 0.467; in [16], 0.686. Moreover, the composite Z-score in [1] is -0.014 (inactive). Besides, the z-score was -0.264 in test [15] and -0.786 (inactive) in [17].

In the case of `C=CCOC(=O)[C@H]1[C@@H]2C(=O)O[C@@H](c3ccccc3)[C@@H](c3ccccc3)N2[C@@H](c2ccc(OCCOC(=O)[C@@H]3C[C@@H]4C(=O)N[C@@H](CCCCNC(C)=O)C(=O)N4[C@@H]3c3ccc(O)cc3)cc2)[C@]12C(=O)Nc1ccccc12`, the composite z-score with Albumin (Bos taurus) is -0.729; in test [2] it was 0.173; in [3], -0.0291; in test [4], 0.638; in [5], 1.94; in test [6], 0.21. Further, the composite z-score came out at 1.3 with Sam68 (KHDRBS1); 1 in test [7]; 1.2 in test [8]; 3.17 in [9]; 1.22 in test [10]; 1.14 in test [11]. Moreover, the composite z-score in test [12] was found to be 0.76; in test [13], 1.25; in test [14], 1.49; with Lefty1, 1.23; in [16], 0.8. Moreover, the composite Z-score in test [1] is 0.282 (inactive). Moreover, the z-score in test [15] was -1.55; in test [17] it was -0.907 (inactive).

For `CCCC[C@H]1OB(O)C[C@H]2C1=C(COC)Cn1c(=O)n(-c3ccccc3)c(=O)n12`, the composite z-score is 0.0697 with Albumin (Bos taurus); -0.0903 in test [2]; -0.172 in [3]; -0.185 in [4]; 0.56 in [5]; 0.0521 in test [6]. Moreover, the composite z-score with Sam68 (KHDRBS1) is 0.439; in test [7], 0.432; in [8], -0.317; in test [9], -0.152; in test [10] it was 0.169; in test [11], -0.0429. The composite z-score in test [12] was 0.4; in test [13] it was 0.464; in [14] it was -1.06; in the test on Lefty1, 0.63; in test [16], 0.435. For the same compound, the composite Z-score in test [1] was -0.166 (inactive). Moreover, the z-score in test [15] is -0.514; in test [17], 0.382 (inactive).

With `COc1cc2c(cc1O)C(c1cccs1)N(C)CC2` (stereo not given), the composite z-score in the test with Albumin (Bos taurus) is 0.393; in test [2], -0.28; in [3], -0.182; in test [4], 0.311; in [5], 0.0056; in test [6], -0.465. In addition, the composite z-score in the test on Sam68 (KHDRBS1) is -1.2; in test [7] it was -0.231; in [8], -1.2; in [9] it was -1; in [10] it was -1.33; in test [11], 0.756. Also, the composite z-score in test [12] is -0.861; in test [13] it was -0.123; in [14], -0.0571; in the test on Lefty1, -0.574; in test [16], -1.05. Also, the composite Z-score in test [1] was -0.0667 (inactive). The z-score was -0.278 in [15] and 0.146 (inactive) in test [17].
